# Screening results (PubChem BioAssay)
# The list is not random: actives were taken first. Their share in the collection is about 3.5%.
# TbPYK inhibitor = inhibitors of Trypanosoma brucei pyruvate kinase; AID 624173; 410,000 compounds, 0.12% hits; Q57TT1; TbPYK enzyme, Kinase-Glo Plus ATP luminescence, 45 min; Potency, µM (titrated, usually from 76.8 µM), inactives show top-dose activity, negative = inhibition, actives largely listed as inhibitors; also: % is scaled to controls: 0 for no effect and ±100 for the full control effect; nearly all actives have a fitted effect of over 50% in size
#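 Enzyme and substrate buffer are dispensed first and compound is pin-transferred. ADP at 130 uM final then starts the reaction, which runs 45 min at room temperature. Detection reagent is added for 10 min before luminescence is imaged.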
# NS1 inh = blocks influenza NS1 protein function. Potency, µM (titrated, usually from 46.1 µM), for inactives: at the top dose activity, positive = more growth. 270,000 compounds, 0.4% hits; calls by dose curve; also: actives are rising curves; nearly all actives have a fitted effect of over 50% in size
#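 S. cerevisiae expressing influenza A NS1, grown in glucose, washed, then diluted 1:100 into pH 6.0 -URA galactose medium with 23 nl compound. Growth recovery read as OD600; NS1-free strain serves as control.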
# RE007 growth inh = less growth of the S. pombe RE007 Vpr strain; Potency, µM (titrated, usually from 92.2 µM), for the others: at the highest dose activity change, negative = less growth, actives largely listed as inhibitors; S. pombe RE007 Vpr strain, BacTiter-Glo ATP luminescence, 24 h; 360,000 compounds, 0.21% hits; active = well fitted falling curve with a large enough effect; inconclusive = small, poorly fitted or top-dose-only effect; inactive = no such curve, though single readings can be large or run the other way; also: % is scaled to controls: 0 for no effect and ±100 for the full control effect; nearly all actives have a fitted effect of over 50% in size
#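 Fission yeast strain RE007, carrying one chromosomally integrated HIV-1 vpr copy, was seeded at OD 0.01 in PMG+AL medium with 23 nL pinned compound. After 24 h at 30 °C and 99% humidity, viability was read by BacTiter-Glo luminescence.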
# FBPA Giardia inh = blocks Giardia fructose-bisphosphate aldolase activity. A8B2U2. purified Giardia FBPA. Potency, µM (highest dose often 59.6 µM), inactives show top-dose activity, negative = inhibition, usual class: inhibitors. 290,000 compounds, 0.71% hits; also: % is scaled to controls: 0 for no effect and ±100 for the full control effect; nearly all actives have a fitted effect of over 55% in size
# Target sequence (A8B2U2 whole entry, looked up): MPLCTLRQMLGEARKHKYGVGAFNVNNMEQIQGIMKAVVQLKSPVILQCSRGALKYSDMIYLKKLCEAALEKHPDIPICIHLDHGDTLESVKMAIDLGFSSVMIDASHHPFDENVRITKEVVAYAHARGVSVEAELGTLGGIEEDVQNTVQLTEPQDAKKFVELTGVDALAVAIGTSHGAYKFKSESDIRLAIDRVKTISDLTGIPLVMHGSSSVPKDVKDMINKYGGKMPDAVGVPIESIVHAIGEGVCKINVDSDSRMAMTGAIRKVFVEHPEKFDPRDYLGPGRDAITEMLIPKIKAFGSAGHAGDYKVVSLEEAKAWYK
#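 40 nM FBPA preincubated 10 min at RT with compound (up to 57.5 uM final), then substrate plus GAPDH/TPI/NAD/arsenate coupling and diaphorase/resazurin added. Fluorescence read after 20 min at RT, 525/598 nm.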
# LmPK inh = inhibitors of Leishmania mexicana pyruvate kinase. AID 1721. Q27686. purified LmPK, Kinase-Glo ATP luminescence, 1 h. Potency, µM (top dose mostly 57.5 µM), inactives show at the top dose activity change, negative = inhibition, hits mostly inhibitors. 290,000 compounds, 0.37% hits; also: % is scaled to controls: 0 for no effect and ±100 for the full control effect
#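 Screened at intermediate enzyme activity to detect both inhibitors and activators: LmPK at 0.1 nM, with a 0.5 nM enzyme column as activation reference. PEP 0.5 mM, ADP 0.1 mM; ATP detected by luminescence after 1 h.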
# Sm TGR inh = inhibitors of Schistosoma mansoni thioredoxin glutathione reductase | Q962Y6 | purified TGR, DTNB reduction, TNB absorbance 405 nm | Potency, µM (top dose mostly 114 µM), for the others: at the highest dose activity change, negative = inhibition, actives largely listed as inhibitors | 360,000 compounds, 3% hits; also: % is scaled to controls: 0 for no effect and ±100 for the full control effect; nearly all actives have a fitted effect of over 60% in size
#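 Kinetic colorimetric format: TGR-catalysed, NADPH-driven DTNB reduction monitored via TNB absorbance. Enzyme dispensed at 20 nM; compound exposure 15 min at room temperature before reaction start.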
# Starred values were filed as active, the others as inactive; ? = inconclusive; / = not tested or not shown; [ ] = dose if it differs, or a comment. Unless noted, calls follow the shape of the dose curve; as a rule, active = well fitted curve in the direction sought with a large enough effect; inconclusive = small, poorly fitted or top-dose-only effect, or another doubt; inactive = no such curve, though single readings can be large; an effect the other way counts as inactive or inconclusive. Potency is read from the fitted curve at half-maximal effect.
SMILES,TbPYK inhibitor,NS1 inh,RE007 growth inh,FBPA Giardia inh,LmPK inh,Sm TGR inh
COc1cc(-c2nnc(SCC(=O)Nc3cccc(C#N)c3)o2)cc(OC)c1OC,-0.1%,/,/,/,/,-14.7%
CC1(C)OC(=O)C(=Cc2ccc(-c3ccc(Cl)c(C(=O)O)c3)o2)C(=O)O1,15.8µM*,/,43.2%,-16.0%,32.2%,-6.0%
Cc1ccc(NC(=O)C2CCCN(S(=O)(=O)c3c(C)n[nH]c3C)C2)cc1C (stereo not given),-6.1%,/,/,/,/,8.2%
Cc1cc(Cl)ccc1OCc1n[nH]c(=S)n1C1CCCCC1,?,21.9%,-17.7%,29.4%,12.6µM*,-0.2%
Cc1ccc(S(=O)(=O)Nc2cc3c(cc2N2CCOCC2)n(C)c(=O)c(=O)n3C)cc1,-3.7%,1.9%,-10.1%,/,3.8%,-5.1%
CCNC(=O)COC(=O)c1cc(-c2ccco2)nc2ccccc12,-9.1%,5.1%,-1.3%,-7.0%,-1.9%,15.8µM*
CCCc1cc(=O)n2[nH]c(C)nc2n1,-2.1%,-2.9%,-0.8%,-12.1%,0.5%,-23.3%
Cc1ccc2c(=O)cc(C(=O)Nc3c(C(=O)c4ccccc4)oc4ccccc34)oc2c1C,3.4%,/,/,/,/,-1.9%
COC1=C2C[C@@H](C)C[C@H](OC)[C@H](O)[C@@H](C)/C=C(\C)[C@H](OC(N)=O)[C@@H](OC)/C=C\C=C(/C)C(=O)NC(=CC1=O)C2=O,/,/,/,3.54µM*,/,/
O=C(O)c1ccc2c(c1)C(=O)N([C@H](Cc1ccc(-c3ccccc3)cc1)C(=O)O)C2=O,/,/,/,?,/,8.2%
CCOC(=O)C1/C(=N\O)CC(C)(O)C(C(=O)OCC)C1c1ccc(OC)c(OC)c1 (stereo not given),0.6%,1.1%,2.0%,2.4%,4.9%,4.8%
COc1ccc(/C=C2/CCC(CN3CCOCC3)C2=O)cc1 (stereo not given),?,/,7.94µM*,/,/,/
CC(=O)c1ccc(N2CCN(c3ccc(S(=O)(=O)NCCCN(C)C)cc3[N+](=O)[O-])CC2)cc1,2.8%,/,-9.1%,3.8%,2.6%,-10.6%
Cc1ccc(NC(=O)Cn2nnc(-c3nc(-c4ccc(Cl)cc4)no3)c2N)cc1C,-7.4%,/,/,/,/,-1.3%
O=C(Nc1cc(Cl)cc(Cl)c1)c1ccc(F)c(S(=O)(=O)N2CCN(c3ccccc3F)CC2)c1,-4.6%,/,/,/,/,7.0%
COc1ccccc1CNC(=O)C(=O)NCC(c1cccnc1)N1CCN(c2ccc(F)cc2)CC1 (stereo not given),-10.0%,/,/,/,/,-14.0%
CN1CCc2c(sc3c2c(=O)n(-c2ccccc2)c2nnc(SCc4ccccc4)n32)C1,31.6µM*,6.3%,4.1%,-7.5%,-9.5%,?
Cc1ccc(C2CC(=O)Oc3cc4c(cc32)OCO4)cc1 (stereo not given),/,/,/,50µM*,/,/
CNC(=O)Nc1ccc2snnc2c1,-2.9%,-4.1%,-8.7%,-3.8%,11.2%,-4.8%
Cc1cccc(NC(c2cccc(Cl)c2)c2ccc3cccnc3c2O)n1 (stereo not given),19.9%,/,/,/,/,4.47µM*
Cc1ccc(-c2cn3c(=S)[nH]nc3s2)cc1,?,-61.3%,3.7%,-9.0%,2.24µM*,-15.7%
COc1ccc(-c2nc(CS(=O)CC(=O)NCc3ccc(F)cc3)c(C)o2)cc1OC (stereo not given),-1.1%,/,/,/,/,?
Cc1cccc(NC(=O)C2CCN(S(=O)(=O)c3ccc(F)cc3)CC2)c1C,-4.4%,/,/,/,/,-0.1%
CCSc1ncc(Cl)c(C(=O)N2CCN(c3ccc(OC)cc3)CC2)n1,0.7%,/,/,/,/,0.4%
O=C(N/N=C/c1ccccc1)c1ccc(CN2C(=O)c3cccc4cccc2c34)cc1,-10.8%,16.0%,-6.4%,-5.7%,0.7%,-15.0%
SMILES,TbPYK inhibitor,NS1 inh,RE007 growth inh,FBPA Giardia inh,LmPK inh,Sm TGR inh
Cc1ccc(S(=O)(=O)c2cc(O)ccc2O)cc1C,-17.4%,/,-1.1%,-10.1%,-2.4%,3.98µM*
CCOc1ccc(C(=O)C2CCN(CC(=O)Nc3nccs3)CC2)cc1,-0.7%,-7.5%,3.2%,?,-1.9%,-1.9%
CCOc1ccccc1NC(=O)c1c(NCc2ccc(C)o2)sc2c1CCC(C)C2 (stereo not given),-7.1%,/,/,/,/,3.6%
Cc1oc(C)c2c(=O)cc(-c3ccc4c(c3)OCO4)cc(OC(=O)c3ccccc3Cl)c12,-4.7%,/,/,/,/,39.8µM*
O=C(CCS(=O)(=O)c1ccc2c(c1)NC(=O)CS2)NCCc1ccccc1,5.4%,-1.3%,-0.1%,4.9%,-6.2%,31.6µM*
CCC(C)NC(=O)CS(=O)Cc1nc(-c2cccc(C)c2)oc1C (stereo not given),-9.0%,1.5%,-9.2%,0.6%,5.7%,25.1µM*
O=[N+]([O-])c1c(Nc2ccccc2O)cc(N2CCOCC2)c2nonc12,-1.2%,-7.6%,14.7%,2.4%,9.9%,4.4%
CC(C)(CN1CCNCC1)NS(=O)(=O)c1ccc(Cl)cc1,-1.2%,/,1.9%,/,/,-24.7%
CCC[C@@H]1CC(C(=O)NC(C2O[C@H](SC)C(OP(=O)(O)O)[C@H](O)[C@H]2O)[C@H](C)Cl)N(C)C1 (stereo not given in full),4.0%,/,/,4.5%,/,/
COc1cccc(C2=CC(c3ccc(C)cc3)n3ncnc3N2)c1 (stereo not given),/,-15.7%,/,-3.3%,2.5%,17.8µM*
Cc1cccc(C)c1NC(=O)c1nc(S(=O)(=O)Cc2ccccc2)ncc1Cl,0.6%,-38.9%,-6.9%,/,1.7%,12.6µM*
Fc1ccc(-c2nn(-c3ccccc3)cc2CNCc2ccccc2)cc1,-16.1%,-2.1%,-12.0%,1.5%,-0.1%,/
O=C(Nc1nc2n(n1)C(c1ccccc1)C=C(c1ccccc1)N2)c1ccco1 (stereo not given),-9.1%,17.1%,-4.7%,2.3%,-0.1%,1.78µM*
O=c1c(-c2ccco2)[n+]([O-])c2ccccc2n1OCc1c(F)cccc1F,0.0%,2.0%,7.3%,-6.9%,-1.3%,15.8µM*
O=C1CCCC(=O)C1CS(=O)(=O)c1ccccc1,?,1.0%,20.1%,?,6.7%,2.24µM*
CCOC(=O)C1CCCN(CCC(=O)Nc2ccc(C)c(C)c2)C1 (stereo not given),6.6%,/,-4.5%,-3.4%,2.1%,1.6%
CCOC(=O)N1CCN(c2ncc3c(n2)CC(c2ccc(OC)c(OC)c2)CC3=O)CC1 (stereo not given),-3.8%,/,/,/,/,4.47µM*
